# Data published in PubChem BioAssay.
# Activity calls are given as the source filed them. Unless noted, the rule behind the calls is not given here.
# Key:
# [1] = system: Wnt5a (protein binding on small-molecule microarray); test: Wnt5a binders on small-molecule microarray, primary screen, biophysical, 635/667 nm fluorescence (AID 1142); conditions: 635 nm fluorescence, higher = more signal;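 note: fluorescence read at 667 nm with signal to noise per printed feature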
# [2] = cell viability in Huh7 cells, primary screen, cytotoxicity control for HCV replication inhibitor project, CellTiter-Glo luminescence, basal, 48 h (AID 1143); conditions: Huh7 HCV replicon, higher = more signal, called active from +8 up or from −8 down;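 note: Huh7 hepatoma cells carrying a hepatitis C replication reporter with no stimulus; test concentration not given here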
# [3] = P. aeruginosa biofilm formation inhibitors, primary screen, PAO1 strain, BacTiter-Glo luminescence, LB-PBS (AID 1144); conditions: 12 h, higher = more signal
# [4] = CREB reporter modulators without forskolin, primary screen, cell-based, PC12, CRE-LacZ reporter, unstimulated (AID 1145); conditions: no forskolin, luminescence, 4.5 h, higher = more signal, called active from +8 up or from −8 down
# [5] = CREB reporter modulators under forskolin, primary screen, cell-based, PC12, CRE-LacZ reporter, forskolin-stimulated (AID 1146); conditions: luminescence, 4.5 h, higher = more signal, called active from +8 up or from −8 down;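 note: PC12 cells with 6xCRE LacZ reporter stimulated by forskolin 10 µM; beta-galactosidase reporter signal reflecting CREB driven transcription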
# [6] = molecular target: Streptavidin (Streptomyces avidinii) (UniProt P22629); test: streptavidin binders on small-molecule microarray, primary screen, artefact control for SMM compound annotation, biophysical, 635/667 nm fluorescence (AID 1147); conditions: streptavidin binding, higher = more signal;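 note: signal reflects streptavidin binding to arrayed compounds as a control protein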
# Streptavidin (Streptomyces avidinii), sequence (P22629 whole entry, looked up): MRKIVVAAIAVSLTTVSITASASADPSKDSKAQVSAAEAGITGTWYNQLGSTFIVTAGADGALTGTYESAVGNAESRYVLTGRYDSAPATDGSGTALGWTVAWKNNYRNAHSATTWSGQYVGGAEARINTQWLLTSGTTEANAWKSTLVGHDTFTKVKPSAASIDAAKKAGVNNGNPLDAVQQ
# [7] = small-molecule binders of probe aInhba, primary screen, biochemical, small-molecule microarray, 635/667 nm fluorescence (AID 1148); conditions: higher = more signal;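 note: score merges 667nm spot fluorescence with signal-to-noise for antibody binding to printed compounds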
# Torsin-1A (Homo sapiens) [8] = molecular target: Torsin-1A (Homo sapiens) (UniProt O14656); test: torsin A binders from cell lysate, primary screen, small-molecule microarray, wild-type, 635/667 nm (AID 1149); conditions: COS7 hTOR1A-WT lysate, 635 nm fluorescence, higher = more signal
# Torsin-1A (Homo sapiens), sequence (O14656 whole entry, looked up): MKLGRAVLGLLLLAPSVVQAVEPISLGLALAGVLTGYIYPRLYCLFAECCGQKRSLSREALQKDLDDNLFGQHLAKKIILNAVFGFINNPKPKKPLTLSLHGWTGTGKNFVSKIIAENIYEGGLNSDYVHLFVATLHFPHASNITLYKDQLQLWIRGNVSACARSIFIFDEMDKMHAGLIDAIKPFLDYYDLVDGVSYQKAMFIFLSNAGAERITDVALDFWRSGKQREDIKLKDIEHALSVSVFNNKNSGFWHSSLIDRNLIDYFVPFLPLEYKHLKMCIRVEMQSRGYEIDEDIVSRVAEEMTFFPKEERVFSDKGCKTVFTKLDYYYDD
# Torsin-1A (Homo sapiens) [9] = molecular target: Torsin-1A (Homo sapiens) (UniProt O14656); test: small-molecule binders of mutant TOR1A in lysate, primary screen, cell lysate, small-molecule microarray, COS7 lysate, 635/667 nm fluorescence (AID 1150); conditions: COS7 hTOR1A mutant lysate, 635 nm fluorescence, higher = more signal;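 note: score pools 667 nm emission and signal to noise measuring lysate protein binding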
# [10] = system: Sonic hedgehog protein (Shh); test: small-molecule binders of Shh protein, primary screen, biochemical, small-molecule microarray, 635/667 nm fluorescence (AID 1151); conditions: small-molecule microarray binding, 635 nm fluorescence; higher = more signal;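 note: Shh protein binding to compounds spotted on small-molecule microarray slides; score combines spot fluorescence intensity with signal-to-noise across triplicate slides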
Compound,composite z-score [1],z-score [2],z-score [3],z-score [4],z-score [5],composite z-score [6],composite z-score [7],composite z-score (Torsin-1A (Homo sapiens) [8]),composite z-score (Torsin-1A (Homo sapiens) [9]),composite z-score [10]
O=C1[C@H]2[C@H]3[C@H](O)[C@H](O)CC(=NOCc4ccccc4)[C@@H]3CC[C@H]2C(=O)N1C1CCCCC1,0.0062,-0.48 (inactive),0.774 (inactive),0.519 (inactive),0.182 (inactive),-0.0498,-0.533,-0.0289,-0.47,-0.317
C[C@@H](c1ccccc1)N1C(=O)[C@H]2[C@H]3[C@H](O)[C@H](O)CC(=NNC(=O)OCc4ccccc4)[C@H]3CC[C@H]2C1=O,0.15,-0.0242 (inactive),0.158 (inactive),0.423 (inactive),-0.0874 (inactive),0.0456,-0.317,-0.184,-0.289,-0.108
C#CCCCON=C1C[C@@H](O)[C@@H](O)[C@@H]2[C@@H]3C(=O)N(Cc4ccccc4)C(=O)[C@@H]3CC[C@H]12,0.203,-3.22 (inactive),-1.13 (inactive),0.793 (inactive),-0.645 (inactive),0.0194,-0.209,0.289,-0.0292,0.985
C[C@@H]1C=CCC(=O)OC[C@H](C)C(=O)N2CCC[C@H]2C(=O)OC1,0.15,0.111 (inactive),-0.736 (inactive),-0.264 (inactive),-0.0697 (inactive),0.245,-0.21,3.08,2.85,2.33
CC(C)(C)N1CC=CC23O[C@@H]4C=CCCOC(=O)C4[C@H]2C(=O)N(CCCCCO)[C@@H]3C1=O (stereo not given in full),0.37,-0.128 (inactive),-0.174 (inactive),0.333 (inactive),-0.329 (inactive),-0.102,0.214,1.11,0.879,0.992
CO[C@@H]1COC(=O)CCC[C@@H](C)[C@H](OC)COC(=O)CCC[C@H]1C,-0.0665,-0.459 (inactive),-0.276 (inactive),-0.152 (inactive),0.273 (inactive),0.0601,-0.0405,0.978,0.662,0.533
C=CCOC(=O)[C@H]1[C@@H]2C(=O)O[C@@H](c3ccccc3)[C@@H](c3ccccc3)N2[C@@H](c2ccc(OCCOC(=O)[C@H]3C[C@H]4C(=O)N5CCC[C@H]5C(=O)N4[C@H]3c3cccc(OCCO)c3)cc2)[C@]12C(=O)Nc1ccc(I)cc12,1.83,0.156 (inactive),-0.315 (inactive),-0.134 (inactive),0.437 (inactive),2.76,1.17,1.95,2.23,2.08
Cc1ccc(F)cc1S(=O)(=O)N[C@@H]1CCN(Cc2ccc(CC(C)C)cc2)C1,-0.524,-4.94 (inactive),-0.158 (inactive),-0.683 (inactive),0.673 (inactive),-0.758,-0.231,0.492,-0.859,0.15
COc1ccc(O[C@H]2C=C[C@@H](c3ccccc3)O[C@@H]2CON=C[C@@H](C)[C@H](OCc2ccccc2)C(C)C)cc1,-0.426,-0.149 (inactive),0.531 (inactive),-0.971 (inactive),0.367 (inactive),-0.567,-0.21,-1.53,-0.91,-0.071
C=CCOC(=O)[C@H]1[C@@H]2C(=O)O[C@@H](c3ccccc3)[C@@H](c3ccccc3)N2[C@@H](c2ccc(OCCOC(=O)[C@H]3C[C@H]4C(=O)N[C@@H](Cc5ccccc5)C(=O)N4[C@H]3c3ccc(O)cc3)cc2)[C@]12C(=O)Nc1ccccc12,0.354,-0.155 (inactive),-0.0202 (inactive),0.285 (inactive),-0.231 (inactive),-0.261,-0.171,0.419,0.278,1.92
O=C1C[C@@H](O)[C@@H](O)[C@@H]2[C@@H]3C(=O)N(C4CCCCC4)C(=O)[C@@H]3CC[C@H]12,0.0832,0.406 (inactive),-0.653 (inactive),-0.0258 (inactive),-0.444 (inactive),0.0447,-0.128,0.296,0.585,-0.0419
CCOC(=O)CCN1C(=O)[C@H]2[C@H]3[C@H](O)C=CC(=O)[C@@H]3CC[C@H]2C1=O,-0.244,0.507 (inactive),-0.281 (inactive),-0.115 (inactive),-0.297 (inactive),0.225,0.0104,0.327,-0.364,0.425
C[C@@H]1CCC2C(=O)N(Cc3ccccc3)C[C@@H](O)CN2[C@H]1c1ccc(Br)cc1 (stereo not given in full),-0.412,-2.02 (inactive),-1.54 (inactive),2.28 (inactive),-0.284 (inactive),0.398,-0.0719,0.866,1.42,0.228
O=C1C[C@]2(c3ccc([N+](=O)[O-])cc3)C(=O)N(CCN3CCOCC3)c3cc(CO)ccc3[C@H]2N1CC12CC3CC(CC(C3)C1)C2,-0.433,-1.04 (inactive),-0.954 (inactive),0.324 (inactive),0.247 (inactive),-0.0783,-0.122,-0.967,-0.862,-0.509
COC(=O)CC=C[C@@H](C)[C@H](OC)c1ccccc1Br,-0.0438,0.266 (inactive),0.189 (inactive),-0.971 (inactive),-0.868 (inactive),-0.112,-0.128,0.258,0.466,0.153
COc1ccc(O[C@H]2C=C[C@@H](c3ccccc3)O[C@@H]2COC(=O)CCC(C)=NO[C@H](C)c2cn([C@@H]3COC[C@H]3O)nn2)cc1,0.276,-3.36 (inactive),-1.39 (inactive),5.66 (inactive),0.867 (inactive),2.18,-0.103,0.249,0.419,0.754
CC(C)=NOCc1cccc(-c2cc(-c3ccccc3)no2)c1,0.118,0.525 (inactive),-0.14 (inactive),-0.437 (inactive),0.345 (inactive),0.468,0.106,0.533,0.247,0.826
CCCC[C@@H](O)C1=C(C)C[C@H]2C(=O)N(Cc3ccccc3)C(=O)[C@H]2[C@H]1CO,-0.0299,-0.295 (inactive),-0.665 (inactive),1.29 (inactive),0.342 (inactive),-0.451,-0.0986,0.149,-0.21,0.572
CC(C)N1CC=CC23O[C@@H]4C=CCCOC(=O)C4[C@H]2C(=O)N(CCCCCCO)[C@@H]3C1=O (stereo not given in full),-0.952,0.471 (inactive),-0.454 (inactive),-0.488 (inactive),-0.905 (inactive),-0.717,-0.003,-1.12,-1.57,0.011
Cc1cc(C)c(-c2cc([C@H](C)ON=C3[C@H]4CCn5c(=O)n(-c6ccccc6)c(=O)n5[C@H]4[C@H](O)[C@@H]4O[C@H]34)on2)c(C)c1,0.266,-1.72 (inactive),1.96 (inactive),0.229 (inactive),1.43 (inactive),0.548,-0.0066,0.595,0.754,0.767
C#C[C@@H]1Oc2ccccc2S(=O)(=O)N2CCC[C@H]12,0.0869,0.299 (inactive),0.405 (inactive),1.58 (inactive),0.14 (inactive),0.261,-0.154,-0.0705,0.0535,0.101
CO[C@H]([C@@H](C)[C@H](OC)c1ccccc1)[C@H](C)[C@@H](OC)[C@H](C)C(C)=O,-0.183,0.0807 (inactive),0.185 (inactive),-0.98 (inactive),-0.358 (inactive),-0.554,0.809,-0.225,-0.327,0.497
CC(C)CON=C1C[C@@H](O)[C@@H](O)[C@@H]2[C@@H]3C(=O)N(Cc4ccccc4)C(=O)[C@@H]3CC[C@@H]12,0.0819,0.674 (inactive),0.579 (inactive),-0.203 (inactive),0.462 (inactive),-0.354,-0.071,0.407,0.16,0.305
O=C1[C@H]2[C@H]3[C@H](O)[C@H](O)CC(=NOC[C@@H](O)COCc4ccco4)[C@@H]3CC[C@H]2C(=O)N1c1ccc(F)cc1F,0.0016,-1.7 (inactive),1.85 (inactive),-0.475 (inactive),-0.0097 (inactive),-0.195,-0.231,1.13,0.516,0.749
Cc1ccc(S[C@]2(C(=O)NCC(F)(F)F)CC(=O)N(Cc3ccccc3Cl)[C@@H]2c2ccc(CO)cc2I)cc1,-0.273,-1.36 (inactive),0.977 (inactive),3.13 (inactive),2.82 (inactive),-0.809,-0.152,-0.396,0.288,-0.155
C[C@@H](c1ccccc1)N1C(=O)[C@H]2[C@H]3[C@H](O)C=CC(=O)[C@@H]3CC[C@H]2C1=O,-0.143,-1.8 (inactive),0.715 (inactive),0.247 (inactive),-0.323 (inactive),0.831,0.0422,0.445,0.0746,0.593
CO[C@H]1COC(=O)[C@@H]2CCCN2C(=O)CC=C[C@@H](C)[C@H](OC)COC(=O)CC=C[C@@H]1C,0.191,-1.32 (inactive),-1.11 (inactive),2.42 (inactive),0.104 (inactive),-0.689,-0.0858,1.49,1.27,1.98
O=C1[C@H]2[C@H]3[C@H](O)[C@H](O)CC(=NO[C@@H]4O[C@H](CO)[C@@H](O)[C@H](O)[C@H]4O)[C@@H]3CC[C@H]2C(=O)N1Cc1ccccc1,-0.0389,-0.435 (inactive),0.0971 (inactive),-0.929 (inactive),0.488 (inactive),-0.561,0.0925,-0.333,0.409,-0.37
COc1ccc([Si](C)(C)[C@@H]2[C@@H](CC(=O)N3CCC[C@H]3CO)O[C@]3(C(=O)N(Cc4cccc(N5CCC5=O)c4)c4ccccc43)[C@H]2C)cc1,-0.071,-3.38 (inactive),-1.54 (inactive),0.772 (inactive),-0.662 (inactive),1.56,0.3,0.511,0.413,2
